Results reported in PubChem BioAssay (EPA / NIEHS).
Calls of active or inactive are those of the source. The calls were made as follows: active = hit-call score of the fitted dose curve at least 0.9, where 1 is the maximum; inactive = score below 0.9.

Assays:
[1] = biological target: Bile acid receptor (Homo sapiens) (UniProt Q96RI1); assay: ATG_IR1_CIS: Attagene CIS-FACTORIAL HepG2 Assay for human Nuclear Receptor Subfamily 1 Group H Member 4 (NR1H4), IR1 submotif (AID 2282946); conditions: IR1 reporter transcription, actives raise or lower the signal
How it was run: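 Transient MRTU transfection, HepG2; 24 h dosing; RNA → RT-PCR → 6-FAM primer extension → HpaI digest → capillary electrophoresis fluorescence. Gain/loss of signal fitted relative to DMSO.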

[2] = ATG_ISRE_CIS: Attagene CIS-FACTORIAL HepG2 Assay for human Interferon Regulatory Factor 1 (IRF1) binding to an Interferon-Stimulated Response Element (ISRE) (AID 2282948); conditions: HepG2 ISRE cis-reporter (Attagene), mRNA transcription readout; actives raise or lower the signal
How it was run: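 Quantitation relies on labelled RT-PCR fragments separated by capillary electrophoresis. Human HepG2 cells bearing cis-promoter reporter constructs were treated 24 h; DMSO served as baseline for bidirectional fitting.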

[3] = ATG_M_32_CIS: Attagene CIS-FACTORIAL HepG2 Assay for M32 Transcription Factor (Internal Marker) (AID 2282949); conditions: HepG2 Attagene cis-factorial M32 reporter, mRNA; actives raise or lower the signal;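 also: background control marker of the multiplexed CIS panel rather than a real target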
How it was run: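 Following 24 h chemical exposure of HepG2 cells transiently expressing cis-promoter reporter constructs, reporter transcript levels were determined by RT-PCR with fluorescent labelling and capillary electrophoresis, then fitted bidirectionally against DMSO.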

[4] = ATG_M_06_CIS: Attagene CIS-FACTORIAL HepG2 Assay for M06 Transcription Factor (Internal Marker) (AID 2282950); conditions: HepG2 Attagene CIS-FACTORIAL M06 internal marker reporter; actives raise or lower the signal
How it was run: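 HepG2 cells transiently transfected with cis-regulated multiple reporter transcription units were exposed to chemical for 24 h; reporter mRNA was quantified by RT-PCR, 6-FAM primer labelling, HpaI digestion and capillary electrophoresis, fitted bidirectionally against DMSO.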

[5] = biological target: Hypoxia-inducible factor 1-alpha (Homo sapiens) (UniProt Q16665); assay: ATG_HIF1a_CIS: Attagene CIS-FACTORIAL HepG2 Assay for human Hypoxia Inducible Factor 1 (HIF1A) (AID 2282951); conditions: HepG2 Attagene cis-factorial HIF1a reporter transcription; actives raise or lower the signal
How it was run: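 RT-PCR/capillary electrophoresis fluorescence readout of reporter transcripts from endogenous-TF-driven cis elements in transfected HepG2 cells, 24 h exposure; activity fitted in both directions against DMSO controls.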

[6] = biological target: Hepatocyte nuclear factor 6 (Homo sapiens) (UniProt Q9UBC0); assay: ATG_HNF6_CIS: Attagene CIS-FACTORIAL HepG2 Assay for human Hepatocyte Nuclear Factor 6 (HNF6) (AID 2282952); conditions: HepG2 Attagene cis-factorial HNF6 reporter transcription; actives raise or lower the signal
How it was run: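 Reporter mRNA induction or loss in HepG2 after 24 h exposure; transient cis-MRTU transfection; fragments quantified by capillary electrophoresis; bidirectional analysis, DMSO as negative control.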

[7] = biological target: Heat shock factor protein 1 (Homo sapiens) (UniProt Q00613); assay: ATG_HSE_CIS: Attagene CIS-FACTORIAL HepG2 Assay for human Heat Shock Transcription Factor 1 (HSE) (AID 2282953); conditions: HepG2 HSE cis-reporter, Attagene RNA transcription; actives raise or lower the signal
How it was run: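 HepG2 cells transiently transfected with multiple reporter transcription units under cis-regulatory promoter control, measuring endogenous transcription factor activity. After 24 h chemical exposure, reporter mRNA quantified by RT-PCR, fluorescent labelling, HpaI digestion and capillary electrophoresis; bidirectional fit versus DMSO.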

[8] = ATG_MRE_CIS: Attagene CIS-FACTORIAL HepG2 Assay for human Metal Responsive Element (MRE) (AID 2282954); conditions: HepG2 MRE cis-reporter transcription, Attagene multiplex; actives raise or lower the signal
How it was run: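 HepG2 cells transiently transfected with multiple cis-element reporter units measure endogenous MTF1-driven transcription. After 24 h compound exposure, reporter mRNA is quantified by RT-PCR with 6-FAM labelling, HpaI digestion and capillary electrophoresis; bidirectional fits versus DMSO.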

[9] = ATG_PBREM_CIS: Attagene CIS-FACTORIAL HepG2 Assay for human Phenobarbital-responsive Enhancer Module (PBREM) (AID 2282955); conditions: HepG2 PBREM cis-reporter, Attagene multiplexed transcription; actives raise or lower the signal
How it was run: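 Reporter mRNA read by RT-PCR, 6-FAM primer extension, HpaI digestion and capillary electrophoresis. Transfected HepG2 cells, 24 h compound exposure. Gain or loss of signal fitted bidirectionally relative to DMSO baseline.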

[10] = biological target: Paired box protein Pax-6 (Homo sapiens) (UniProt P26367); assay: ATG_Pax6_CIS: Attagene CIS-FACTORIAL HepG2 Assay for human Paired Box 6 (PAX6) (AID 2282956); conditions: HepG2 CIS-FACTORIAL PAX6 reporter transcription, RNA readout; actives raise or lower the signal
How it was run: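 After twenty-four hours of chemical exposure, transfected HepG2 cells are harvested for RNA. Cis-promoter reporter transcripts are amplified, fluorescently labelled and sized by capillary electrophoresis, with gain and loss of signal scored against DMSO.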

[11] = ATG_PXRE_CIS: Attagene CIS-FACTORIAL HepG2 Assay for human Pregnane X Receptor Element (PXRE) (AID 2282957); conditions: HepG2 Attagene CIS-FACTORIAL PXRE reporter, mRNA; actives raise or lower the signal
How it was run: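 Transiently transfected HepG2 cells were dosed and incubated for 24 h. RNA was then isolated, DNase-treated, reverse-transcribed and reporter sequences amplified. Labeled, HpaI-digested fragments were quantified by capillary electrophoresis against DMSO.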

[12] = ATG_RORE_CIS: Attagene CIS-FACTORIAL HepG2 Assay for human RAR-related Orphan Receptor Element (RORE) (AID 2282959); conditions: HepG2 Attagene cis-factorial RORE reporter, mRNA; actives raise or lower the signal
How it was run: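 Readout: fluorescent reporter mRNA by RT-PCR plus capillary electrophoresis, 24 h after dosing transfected HepG2 cells. Endogenous transcription factor activity on a cis promoter element is measured. Gain or loss of signal fitted against DMSO.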

[13] = biological target: Transcription factor Sp1 (Homo sapiens) (UniProt P08047); assay: ATG_Sp1_CIS: Attagene CIS-FACTORIAL HepG2 Assay for human Specificity Protein 1 (Sp1) (AID 2282961); conditions: HepG2 Sp1 cis-reporter transcription, actives raise or lower the signal
How it was run: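 Read-out: fluorescence of 6-FAM-labeled, HpaI-digested RT-PCR products separated by capillary electrophoresis. HepG2 cells carried transfected cis-element reporter units and were exposed to chemicals for 24 h; gain or loss of signal fitted relative to DMSO.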

[14] = ATG_SREBP_CIS: Attagene CIS-FACTORIAL HepG2 Assay for human Sterol Regulatory Element Binding (SREBP) (AID 2282962); conditions: HepG2 Attagene cis-factorial SREBP reporter, mRNA; actives raise or lower the signal
How it was run: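 Twenty-four hours after chemical dosing of transfected HepG2 cultures, reporter RNA was converted to cDNA, amplified, end-labelled with 6-FAM and resolved by capillary electrophoresis. Responses were fitted relative to DMSO.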

[15] = biological target: Signal transducer and activator of transcription 3 (Homo sapiens) (UniProt P40763); assay: ATG_STAT3_CIS: Attagene CIS-FACTORIAL HepG2 Assay for human Signal Transducer and Activator of Transcription 3 (STAT3) (AID 2282963); conditions: HepG2, Attagene cis-factorial STAT3 reporter transcription; actives raise or lower the signal
How it was run: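 HepG2 cells transiently transfected with cis-element-driven multiple reporter transcription units; after 24 h chemical exposure, reporter mRNA measured by RT-PCR, 6-FAM primer-extension labelling, HpaI digestion and capillary electrophoresis. Bidirectional fitting versus DMSO baseline.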

[16] = ATG_TA_CIS: Attagene CIS-FACTORIAL HepG2 Assay for human TA Basal Promoter (AID 2282964); conditions: HepG2 Attagene CIS-factorial TA basal promoter reporter; actives raise or lower the signal
How it was run: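 HepG2 cells transiently transfected with multiplexed cis-promoter reporter units, dosed 24 h. Reporter mRNA measured by RT-PCR, 6-FAM labelling, HpaI digestion and capillary electrophoresis; bidirectional fit versus DMSO baseline, serving as background control.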

[17] = ATG_TCF_b_cat_CIS: Attagene CIS-FACTORIAL HepG2 Assay for human T-Cell-Factor with beta-catenin (TCF/b-cat) (AID 2282965); conditions: HepG2 TCF/beta-catenin cis-reporter transcription, actives raise or lower the signal
How it was run: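 HepG2 cells transiently transfected with multiple cis-promoter-regulated reporter transcription units, so endogenous transcription factor activity is measured. Reporter mRNA read 24 hours after dosing by RT-PCR, fluorescent labelling and capillary electrophoresis; bidirectional fitting against DMSO.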

[18] = ATG_Sox_CIS: Attagene CIS-FACTORIAL HepG2 Assay for human SRY-box transcription factor (SOX) (AID 2282960); conditions: HepG2 Attagene cis-factorial SOX reporter, mRNA; actives raise or lower the signal
How it was run: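 Read-out: fluorescent RT-PCR products of SOX1-linked reporter transcripts resolved by capillary electrophoresis, fitted bidirectionally against DMSO. Transiently transfected HepG2 cells, 24 h after chemical exposure, endogenous transcription factor activity.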

[19] = ATG_PPRE_CIS: Attagene CIS-FACTORIAL HepG2 Assay for human Peroxisome Proliferator-activated Response Element (PPRE) (AID 2282958); conditions: HepG2 PPRE cis-element reporter, Attagene transcription factor profiling; actives raise or lower the signal
How it was run: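 Read-out: fluorescent reporter mRNA fragments resolved by capillary electrophoresis after RT-PCR. HepG2 cells carried transiently transfected PPRE-driven cis reporter constructs and were dosed for 24 h; gain or loss of signal fitted relative to DMSO.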

[20] = ATG_GRE_CIS: Attagene CIS-FACTORIAL HepG2 Assay for human Glucocorticoid Response Elements (GRE) (AID 2282947); conditions: HepG2 GRE cis-reporter, Attagene multiplex mRNA; actives raise or lower the signal
How it was run: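 HepG2 cells transiently transfected with multiple cis-promoter reporter units measure endogenous TF activity; 24 h compound exposure. Reporter mRNA quantified by RT-PCR, FAM labelling, HpaI digestion and capillary electrophoresis; bidirectional fit vs DMSO baseline.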

Measured: AC50

Sequence of Hepatocyte nuclear factor 6 (Homo sapiens) (Q9UBC0 whole entry, looked up, the tested form may be a part): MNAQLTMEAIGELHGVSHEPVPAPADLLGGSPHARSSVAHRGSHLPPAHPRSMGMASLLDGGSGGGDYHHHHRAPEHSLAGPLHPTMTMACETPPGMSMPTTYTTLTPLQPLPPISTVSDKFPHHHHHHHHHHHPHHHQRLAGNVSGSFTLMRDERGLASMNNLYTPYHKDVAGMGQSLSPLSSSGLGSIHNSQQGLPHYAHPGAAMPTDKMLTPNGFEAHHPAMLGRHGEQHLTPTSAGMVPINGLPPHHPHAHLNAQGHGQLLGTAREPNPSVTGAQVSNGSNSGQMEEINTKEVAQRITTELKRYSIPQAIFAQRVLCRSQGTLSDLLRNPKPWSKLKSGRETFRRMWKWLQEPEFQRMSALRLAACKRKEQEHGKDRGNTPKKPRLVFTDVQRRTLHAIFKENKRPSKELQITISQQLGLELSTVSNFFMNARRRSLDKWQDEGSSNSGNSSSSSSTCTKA
Sequence of Heat shock factor protein 1 (Homo sapiens) (Q00613 whole entry, looked up): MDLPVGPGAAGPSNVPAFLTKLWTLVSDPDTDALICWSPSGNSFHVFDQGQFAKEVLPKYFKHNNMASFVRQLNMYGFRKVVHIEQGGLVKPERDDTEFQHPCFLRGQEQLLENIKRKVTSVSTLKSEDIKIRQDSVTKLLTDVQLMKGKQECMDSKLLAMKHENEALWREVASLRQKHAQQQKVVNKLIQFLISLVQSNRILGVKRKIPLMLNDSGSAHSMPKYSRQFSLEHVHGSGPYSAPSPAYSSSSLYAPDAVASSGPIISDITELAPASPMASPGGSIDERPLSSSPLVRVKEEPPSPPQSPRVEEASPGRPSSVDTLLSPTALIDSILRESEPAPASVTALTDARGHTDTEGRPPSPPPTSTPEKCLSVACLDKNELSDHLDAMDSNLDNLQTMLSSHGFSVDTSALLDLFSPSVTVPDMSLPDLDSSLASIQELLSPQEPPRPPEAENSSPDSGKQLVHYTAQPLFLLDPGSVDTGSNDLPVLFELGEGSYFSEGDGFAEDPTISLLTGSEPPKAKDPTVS
Sequence of Hypoxia-inducible factor 1-alpha (Homo sapiens) (Q16665 whole entry, looked up): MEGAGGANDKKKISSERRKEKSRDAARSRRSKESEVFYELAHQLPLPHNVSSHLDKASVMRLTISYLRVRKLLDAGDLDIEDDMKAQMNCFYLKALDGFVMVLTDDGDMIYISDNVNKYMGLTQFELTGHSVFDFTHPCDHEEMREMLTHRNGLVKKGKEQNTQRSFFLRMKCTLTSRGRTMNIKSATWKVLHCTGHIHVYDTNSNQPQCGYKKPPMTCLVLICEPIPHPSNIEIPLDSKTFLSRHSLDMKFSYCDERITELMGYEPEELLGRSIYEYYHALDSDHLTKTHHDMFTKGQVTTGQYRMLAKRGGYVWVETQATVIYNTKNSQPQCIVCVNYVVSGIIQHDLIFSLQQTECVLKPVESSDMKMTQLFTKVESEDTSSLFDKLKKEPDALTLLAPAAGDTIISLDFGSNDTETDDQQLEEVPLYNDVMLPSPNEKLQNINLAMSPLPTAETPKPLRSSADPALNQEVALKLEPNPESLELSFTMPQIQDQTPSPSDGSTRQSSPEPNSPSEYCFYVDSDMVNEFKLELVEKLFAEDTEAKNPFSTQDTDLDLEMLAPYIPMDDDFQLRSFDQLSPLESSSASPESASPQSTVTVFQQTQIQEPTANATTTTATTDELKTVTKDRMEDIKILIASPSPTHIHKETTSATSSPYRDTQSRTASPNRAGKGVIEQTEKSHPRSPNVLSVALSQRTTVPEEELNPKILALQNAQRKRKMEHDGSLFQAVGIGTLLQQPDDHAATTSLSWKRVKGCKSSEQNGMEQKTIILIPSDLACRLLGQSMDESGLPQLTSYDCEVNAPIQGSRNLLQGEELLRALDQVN
Sequence of Transcription factor Sp1 (Homo sapiens) (P08047 whole entry, looked up): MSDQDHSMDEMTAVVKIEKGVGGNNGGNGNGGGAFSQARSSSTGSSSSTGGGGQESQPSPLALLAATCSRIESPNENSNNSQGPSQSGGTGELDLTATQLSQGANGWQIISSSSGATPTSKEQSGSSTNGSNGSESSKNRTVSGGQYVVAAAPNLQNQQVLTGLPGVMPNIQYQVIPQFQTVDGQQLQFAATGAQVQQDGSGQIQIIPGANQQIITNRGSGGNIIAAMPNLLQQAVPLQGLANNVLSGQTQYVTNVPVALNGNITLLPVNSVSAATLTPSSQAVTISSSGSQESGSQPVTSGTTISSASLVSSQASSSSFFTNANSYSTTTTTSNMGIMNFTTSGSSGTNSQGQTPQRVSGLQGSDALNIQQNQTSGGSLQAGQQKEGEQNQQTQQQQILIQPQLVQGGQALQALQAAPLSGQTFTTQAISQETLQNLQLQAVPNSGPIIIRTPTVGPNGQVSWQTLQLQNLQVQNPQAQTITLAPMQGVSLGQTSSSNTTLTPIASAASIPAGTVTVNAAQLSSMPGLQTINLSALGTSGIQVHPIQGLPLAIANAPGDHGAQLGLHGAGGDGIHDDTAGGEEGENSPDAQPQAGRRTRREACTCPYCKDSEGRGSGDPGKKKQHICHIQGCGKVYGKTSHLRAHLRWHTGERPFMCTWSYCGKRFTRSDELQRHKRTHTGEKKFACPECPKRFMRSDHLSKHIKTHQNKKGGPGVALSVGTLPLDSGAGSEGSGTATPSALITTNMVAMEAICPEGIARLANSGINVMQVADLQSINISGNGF
Sequence of Paired box protein Pax-6 (Homo sapiens) (P26367 whole entry, looked up): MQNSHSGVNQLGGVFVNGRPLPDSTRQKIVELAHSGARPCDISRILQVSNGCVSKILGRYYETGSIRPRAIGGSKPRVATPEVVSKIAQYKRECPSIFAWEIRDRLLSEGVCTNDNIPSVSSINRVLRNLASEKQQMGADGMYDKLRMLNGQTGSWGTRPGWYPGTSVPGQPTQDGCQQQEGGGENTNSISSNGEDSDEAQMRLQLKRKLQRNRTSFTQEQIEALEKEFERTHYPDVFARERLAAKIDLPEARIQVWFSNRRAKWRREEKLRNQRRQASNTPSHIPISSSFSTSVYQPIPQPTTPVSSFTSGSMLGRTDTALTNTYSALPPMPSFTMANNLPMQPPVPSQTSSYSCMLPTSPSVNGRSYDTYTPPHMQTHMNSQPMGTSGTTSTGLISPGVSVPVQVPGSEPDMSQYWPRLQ
Sequence of Bile acid receptor (Homo sapiens) (Q96RI1 whole entry, looked up): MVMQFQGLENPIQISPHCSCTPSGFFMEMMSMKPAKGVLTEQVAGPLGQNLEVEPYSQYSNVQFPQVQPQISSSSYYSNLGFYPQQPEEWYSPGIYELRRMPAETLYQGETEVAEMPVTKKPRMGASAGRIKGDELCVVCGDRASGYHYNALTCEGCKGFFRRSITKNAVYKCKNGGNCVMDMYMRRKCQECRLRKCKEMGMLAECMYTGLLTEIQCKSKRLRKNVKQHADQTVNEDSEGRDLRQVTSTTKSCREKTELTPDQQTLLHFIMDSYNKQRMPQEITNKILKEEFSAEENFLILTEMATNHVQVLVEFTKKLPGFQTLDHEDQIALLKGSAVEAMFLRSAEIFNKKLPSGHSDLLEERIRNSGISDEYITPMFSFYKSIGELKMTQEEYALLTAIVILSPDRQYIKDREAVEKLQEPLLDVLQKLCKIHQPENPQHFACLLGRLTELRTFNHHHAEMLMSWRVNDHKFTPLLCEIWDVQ
Sequence of Signal transducer and activator of transcription 3 (Homo sapiens) (P40763 whole entry, looked up): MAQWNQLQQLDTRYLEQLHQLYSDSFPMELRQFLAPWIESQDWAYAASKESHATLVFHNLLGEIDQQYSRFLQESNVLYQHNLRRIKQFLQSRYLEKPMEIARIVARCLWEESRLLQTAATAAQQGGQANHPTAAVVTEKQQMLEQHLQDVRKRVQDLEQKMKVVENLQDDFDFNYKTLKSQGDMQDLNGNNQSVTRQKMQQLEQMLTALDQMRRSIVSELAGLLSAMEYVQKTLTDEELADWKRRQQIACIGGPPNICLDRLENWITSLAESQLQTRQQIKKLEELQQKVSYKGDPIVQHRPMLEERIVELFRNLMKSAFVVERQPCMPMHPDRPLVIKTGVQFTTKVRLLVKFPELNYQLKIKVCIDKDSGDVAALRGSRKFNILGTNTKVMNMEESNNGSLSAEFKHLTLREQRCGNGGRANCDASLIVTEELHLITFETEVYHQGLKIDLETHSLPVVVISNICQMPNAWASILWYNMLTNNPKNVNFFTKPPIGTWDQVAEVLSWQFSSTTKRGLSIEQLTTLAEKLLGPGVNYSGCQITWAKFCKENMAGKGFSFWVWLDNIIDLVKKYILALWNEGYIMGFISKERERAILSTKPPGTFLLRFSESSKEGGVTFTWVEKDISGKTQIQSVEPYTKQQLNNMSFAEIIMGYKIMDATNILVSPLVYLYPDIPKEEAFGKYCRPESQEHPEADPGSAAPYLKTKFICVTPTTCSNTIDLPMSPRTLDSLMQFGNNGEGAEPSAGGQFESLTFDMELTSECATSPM

COc1ccc(OC)c(OC)c1
not listed: [18] | [19] | [20]
inactive: all other assays above

c1ccc2sc(SN(C3CCCCC3)C3CCCCC3)nc2c1
active: [11] 0.698 µM
not listed: [12] | [14] | [19] | [20]
inactive: all other assays above

CC(=O)Nc1ccc(C)cc1C
not listed: [11] | [14] | [20]
inactive: all other assays above

O=C1c2ccccc2C(=O)N1SC1CCCCC1
active: [1] 142 µM | [3] 189 µM | [7] 37.9 µM | [11] 148 µM | [13] 59.1 µM | [15] 145 µM
not listed: [16] | [17] | [19] | [20]
inactive: all other assays above

CC(=O)[C@H]1CC[C@H]2[C@@H]3CC=C4C[C@@H](O)CC[C@]4(C)[C@H]3CC[C@]12C
active: [2] 36 µM | [17] 52.8 µM
not listed: [3] | [7] | [11] | [18] | [20]
inactive: all other assays above

CCN(CC)c1ccc2c(-c3ccccc3C(=O)O)c3ccc(=[N+](CC)CC)cc-3oc2c1
active: [1] 70.4 µM | [2] 59.9 µM | [5] 154 µM | [7] 178 µM | [10] 149 µM | [11] 0.882 µM | [17] 30.8 µM
not listed: [8] | [14] | [15] | [20]
inactive: all other assays above

O=C(O)C[C@H](O)C[C@H](O)/C=C/c1c(C2CC2)nc2ccccc2c1-c1ccc(F)cc1
active: [14] 0.0712 µM
not listed: [3] | [7] | [11] | [12] | [16] | [20]
inactive: all other assays above

OCC(CO)(CO)COCC(CO)(CO)CO
not listed: [17] | [19] | [20]
inactive: all other assays above

O=C1OC2(c3cc(Br)c(O)c(Br)c3Oc3c2cc(Br)c(O)c3Br)c2c(Cl)c(Cl)c(Cl)c(Cl)c21
active: [8] 19.1 µM | [10] 62.2 µM | [11] 5.13 µM | [12] 50.2 µM | [14] 17 µM | [17] 87.5 µM
not listed: [1] | [19]
inactive: all other assays above

Nc1cccc(S(=O)(=O)c2cccc(N)c2)c1
not listed: [1] | [12]
inactive: all other assays above

CC(=O)OCCOC(C)=O
active: [11] 82.2 µM
not listed: [1] | [19]
inactive: all other assays above

CCCCC(CC)COCCC#N (stereo unspecified)
active: [11] 27.9 µM
not listed: [1]
inactive: all other assays above

CCCCCCCCC=O
not listed: [1] | [14] | [19]
inactive: all other assays above

CC(=O)O[C@H](CC(=O)[O-])C[N+](C)(C)C
not listed: [1] | [9]
inactive: all other assays above
